# Test results published in the supplement of paper PMC8975748.
# Structures can show the parent of a compound that is named as a salt.
# System: Saccharomyces cerevisiae BY4741 SeMeCo community
# Experiment: z-score of subpopulation abundance vs DMSO median, subpopulation auxotrophic for HLU; higher = larger share of this subpopulation than in DMSO controls
# Conditions: 10 µM; 24 h; SM minimal medium; subpopulation (auxotrophy): HLU
# How it was run: (§1)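 Automated confocal microscopy of paraformaldehyde-fixed cells was used to follow a Saccharomyces cerevisiae BY4741 community carrying four plasmids, each restoring one auxotrophy and encoding a distinct fluorescent protein. The community was pre-grown overnight to OD600 1.0, diluted to 0.3, and added at 70 µl to 384-well plates acoustically predosed with library drugs (10 µM final) for 24 h of growth in minimal SM medium. Single-auxotroph fluorescent strains set thresholds and autofluorescence correction, and each subpopulation's abundance was scored as a z-score against the vehicle-well median.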
row,SMILES,z-score of subpopulation abundance
1,COc1cc(NS(=O)(=O)c2ccc(N)cc2)nc(OC)n1 [SulfadiMethoxine sodium],-0.72
2,CCN1CCN(c2cc3c(cc2F)c(=O)c(C(=O)O)cn3C2CC2)CC1 [Enrofloxacin],-0.04
3,O=C1CN(/N=C/c2ccc(-c3ccc([N+](=O)[O-])cc3)o2)C(=O)N1 [Dantrolene sodium],-0.91
4,Cc1cc(-c2ccc(/N=N/c3ccc4c(S(=O)(=O)O)cc(S(=O)(=O)O)c(N)c4c3O)c(C)c2)ccc1/N=N/c1ccc2c(S(=O)(=O)O)cc(S(=O)(=O)O)c(N)c2c1O [Evans Blue],429
5,NC[C@H]1O[C@H](O[C@H]2[C@H](O)[C@@H](O[C@H]3O[C@H](CO)[C@@H](O)[C@H](N)[C@H]3O)[C@H](N)C[C@@H]2N)[C@H](N)C[C@@H]1O [Tobramycin],-0.41
6,CCc1cccc2c3c([nH]c12)C(CC)(CC(=O)O)OCC3 (centres undefined) [Etodolac],-0.48
7,"CO[C@H]1C[C@@H]2CC[C@@H](C)[C@@](O)(O2)C(=O)C(=O)N2CCCC[C@H]2C(=O)O[C@H]([C@H](C)C[C@@H]2CC[C@@H](OP(C)(C)=O)[C@H](OC)C2)CC(=O)[C@H](C)/C=C(\C)[C@@H](O)[C@@H](OC)C(=O)[C@H](C)C[C@H](C)/C=C/C=C/C=C/1C [Ridaforolimus (Deforolimus, MK-8669)]",23.1
8,CC1=CC[C@@](O)(C(C)C)CC1 [Terpinen-4-ol],0.05
9,CC[C@@H]1/C=C(\C)C[C@H](C)C[C@H](OC)[C@H]2O[C@@](O)(C(=O)C(=O)N3CCCC[C@H]3C(=O)O[C@H](/C(C)=C/[C@@H]3CC[C@H](Cl)[C@H](OC)C3)[C@H](C)[C@@H](O)CC1=O)[C@H](C)C[C@@H]2OC [Pimecrolimus],1.88
10,CC[N+](CC)(CC)CCOc1cccc(OCC[N+](CC)(CC)CC)c1OCC[N+](CC)(CC)CC [Gallamine Triethiodide],0.07
11,CN1[C@@H](CC(=O)c2ccccc2)CCC[C@H]1C[C@H](O)c1ccccc1 [Lobeline hydrochloride],-0.94
12,CCC(C)n1ncn(-c2ccc(N3CCN(c4ccc(OCC5COC(Cn6cncn6)(c6ccc(Cl)cc6Cl)O5)cc4)CC3)cc2)c1=O (centres undefined) [Itraconazole],7.28
13,OC[C@H]1O[C@H](OCC2O[C@@H](O)[C@H](O)[C@@H](O)[C@@H]2O)[C@H](O)[C@@H](O)[C@H]1O (some centres undefined) [Melibiose],-0.58
14,C[N+](C)(C)CCO.[Cl-] [Choline Chloride],-0.27
15,COc1ccc(C(Cl)=C(c2ccc(OC)cc2)c2ccc(OC)cc2)cc1 [Chlorotrianisene],1.95
16,COC(=O)C1=C(C#N)NC(C)=C(C(=O)OC(C)C)C1c1cccc([N+](=O)[O-])c1 (centres undefined) [Nilvadipine],-0.56
17,CC(=O)O[C@]1(C(C)=O)CC[C@H]2[C@@H]3C[C@H](C)C4=CC(=O)CC[C@]4(C)[C@H]3CC[C@@]21C [Medroxyprogesterone acetate],-0.17
18,O=C(c1ccc(F)cc1)C1CCN(CCn2c(=O)[nH]c3ccccc3c2=O)CC1 [Ketanserin],0.14
19,Cc1onc(-c2c(Cl)cccc2Cl)c1C(=O)N[C@@H]1C(=O)N2[C@@H]1SC(C)(C)[C@@H]2C(=O)O [Dicloxacillin Sodium],-0.51
20,C(=C\c1ccccc1)/CN1CCN(C(c2ccccc2)c2ccccc2)CC1 [Cinnarizine],1.32
21,C=CC[N+]1([C@H]2C[C@H]3[C@@H]4CC[C@H]5C[C@H](O)[C@@H](N6CCOCC6)C[C@]5(C)[C@H]4CC[C@]3(C)[C@H]2OC(C)=O)CCCC1 [Rocuronium Bromide],0
22,CCn1cc(C(=O)O)c(=O)c2cc(F)c(N3CCNCC3)cc21 [Norfloxacin],-0.16
23,CN1CCC(=C2c3ccccc3CCc3sccc32)CC1 [Pizotifen Malate],0.5
24,CC1(C)S[C@@H]2[C@H](NC(=O)[C@H](NC(=O)N3CCN(S(C)(=O)=O)C3=O)c3ccccc3)C(=O)N2[C@H]1C(=O)O [Mezlocillin Sodium],0.28
25,Cc1c(OCC(F)(F)F)ccnc1C[S@@+]([O-])c1nc2ccccc2[nH]1 [Dexlansoprazole],0.19
26,Cc1nc(C)c(Cl)c(O)c1Cl [Clopidol],-0.09
27,O=C(CCCN1CCN(c2ccccn2)CC1)c1ccc(F)cc1 [Azaperone],-0.03
28,COc1ccc(C(=O)NCc2ccc(OCCN(C)C)cc2)cc1OC [Itopride hydrochloride],0.07
29,CSCC1CN(/N=C/c2ccc([N+](=O)[O-])o2)C(=O)O1 (centres undefined) [Nifuratel],-1.21

# System: Saccharomyces cerevisiae BY4741 SeMeCo community
# Experiment: z-score of subpopulation abundance vs DMSO median, subpopulation auxotrophic for HLM; higher = larger share of this subpopulation than in DMSO controls
# Conditions: 10 µM; 24 h; SM minimal medium; subpopulation (auxotrophy): HLM
# How it was run: as §1
row,SMILES,z-score of subpopulation abundance
1,CC(C(=O)O)c1ccc(C(=O)c2cccs2)cc1 (centres undefined) [Suprofen],-0.28
2,COc1cccc2c1C(=O)c1c(O)c3c(c(O)c1C2=O)C[C@@](O)(C(=O)CO)C[C@@H]3O[C@H]1C[C@H](N)[C@H](O[C@@H]2CCCCO2)[C@H](C)O1 [Pirarubicin],-1.27
3,N=C(N)NC(=N)N1CCOCC1 [Moroxydine HCl],-0.37
4,Nc1c(CC(=O)O)cccc1C(=O)c1ccccc1 [Amfenac Sodium Monohydrate],2.36
5,CN1CCN(c2c(F)cc3c(=O)c(C(=O)O)cn4c3c2OCN4C)CC1 [Marbofloxacin],-0.54
6,CN1CCOC(c2ccccc2)c2ccccc2C1 (centres undefined) [Nefopam HCl],-0.41
7,COc1ccc(C(C)=O)c(O)c1 [Paeonol],-0.22
8,Cc1ccc2c(Cl)cc(Cl)c(O)c2n1 [Chlorquinaldol],107
9,NC[C@@H]1O[C@H](O[C@H]2[C@@H](O)[C@H](O[C@@H]3[C@@H](O)[C@H](N)C[C@H](N)[C@H]3O[C@H]3O[C@H](CO)[C@@H](O)[C@H](O)[C@H]3N)O[C@@H]2CO)[C@H](N)[C@@H](O)[C@@H]1O [Paromomycin Sulfate],0.02
10,CN(C)CCC=C1c2ccccc2C=Cc2ccccc21 [Cyclobenzaprine HCl],0.13
11,CCNC(=O)[C@@H]1CCCN1C(=O)[C@H](CCCNC(=N)N)NC(=O)[C@H](CC(C)C)NC(=O)[C@@H](CC(C)C)NC(=O)[C@H](Cc1ccc(O)cc1)NC(=O)[C@H](CO)NC(=O)[C@H](Cc1c[nH]c2ccccc12)NC(=O)[C@H](Cc1c[nH]cn1)NC(=O)[C@@H]1CCC(=O)N1 [Leuprolide Acetate],0.28
12,COc1cc(NS(=O)(=O)c2ccc(N)cc2)nc(OC)n1 [SulfadiMethoxine sodium],0
13,CCN1CCN(c2cc3c(cc2F)c(=O)c(C(=O)O)cn3C2CC2)CC1 [Enrofloxacin],0.21
14,O=C1CN(/N=C/c2ccc(-c3ccc([N+](=O)[O-])cc3)o2)C(=O)N1 [Dantrolene sodium],1.18
15,Cc1cc(-c2ccc(/N=N/c3ccc4c(S(=O)(=O)O)cc(S(=O)(=O)O)c(N)c4c3O)c(C)c2)ccc1/N=N/c1ccc2c(S(=O)(=O)O)cc(S(=O)(=O)O)c(N)c2c1O [Evans Blue],-2.86
16,NC[C@H]1O[C@H](O[C@H]2[C@H](O)[C@@H](O[C@H]3O[C@H](CO)[C@@H](O)[C@H](N)[C@H]3O)[C@H](N)C[C@@H]2N)[C@H](N)C[C@@H]1O [Tobramycin],-1.18
17,CCc1cccc2c3c([nH]c12)C(CC)(CC(=O)O)OCC3 (centres undefined) [Etodolac],-0.82
18,"CO[C@H]1C[C@@H]2CC[C@@H](C)[C@@](O)(O2)C(=O)C(=O)N2CCCC[C@H]2C(=O)O[C@H]([C@H](C)C[C@@H]2CC[C@@H](OP(C)(C)=O)[C@H](OC)C2)CC(=O)[C@H](C)/C=C(\C)[C@@H](O)[C@@H](OC)C(=O)[C@H](C)C[C@H](C)/C=C/C=C/C=C/1C [Ridaforolimus (Deforolimus, MK-8669)]",16.1
19,CC1=CC[C@@](O)(C(C)C)CC1 [Terpinen-4-ol],0.54
20,CC[C@@H]1/C=C(\C)C[C@H](C)C[C@H](OC)[C@H]2O[C@@](O)(C(=O)C(=O)N3CCCC[C@H]3C(=O)O[C@H](/C(C)=C/[C@@H]3CC[C@H](Cl)[C@H](OC)C3)[C@H](C)[C@@H](O)CC1=O)[C@H](C)C[C@@H]2OC [Pimecrolimus],2.14
21,CC[N+](CC)(CC)CCOc1cccc(OCC[N+](CC)(CC)CC)c1OCC[N+](CC)(CC)CC [Gallamine Triethiodide],-0.27
22,CN1[C@@H](CC(=O)c2ccccc2)CCC[C@H]1C[C@H](O)c1ccccc1 [Lobeline hydrochloride],-0.48
23,CCC(C)n1ncn(-c2ccc(N3CCN(c4ccc(OCC5COC(Cn6cncn6)(c6ccc(Cl)cc6Cl)O5)cc4)CC3)cc2)c1=O (centres undefined) [Itraconazole],12.5
24,OC[C@H]1O[C@H](OCC2O[C@@H](O)[C@H](O)[C@@H](O)[C@@H]2O)[C@H](O)[C@@H](O)[C@H]1O (some centres undefined) [Melibiose],1.11
25,C[N+](C)(C)CCO.[Cl-] [Choline Chloride],-0.83
26,COc1ccc(C(Cl)=C(c2ccc(OC)cc2)c2ccc(OC)cc2)cc1 [Chlorotrianisene],3.27
27,COC(=O)C1=C(C#N)NC(C)=C(C(=O)OC(C)C)C1c1cccc([N+](=O)[O-])c1 (centres undefined) [Nilvadipine],2.28
28,CC(=O)O[C@]1(C(C)=O)CC[C@H]2[C@@H]3C[C@H](C)C4=CC(=O)CC[C@]4(C)[C@H]3CC[C@@]21C [Medroxyprogesterone acetate],-0.12
29,O=C(c1ccc(F)cc1)C1CCN(CCn2c(=O)[nH]c3ccccc3c2=O)CC1 [Ketanserin],-0.05
30,Cc1onc(-c2c(Cl)cccc2Cl)c1C(=O)N[C@@H]1C(=O)N2[C@@H]1SC(C)(C)[C@@H]2C(=O)O [Dicloxacillin Sodium],-0.56
